# Hits are enriched below; roughly 2.2% of the tested compounds scored in any of these assays.
# LYP inh 2 – blocks human PTPN22 phosphatase activity; Q9Y2R2; inhibition, % at 2 µM; 96,000 tested, 0.21% active; AID 640; recombinant LYP catalytic domain, DiFMUP fluorescence;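 active = inhibition at 2 µM at or above a set limit, the screen mean plus 3 SD, cut at about 24% in these data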
# FAK blocker – blocks human focal adhesion kinase activity; Q05397; biochemical FAK kinase activity assay; inhibition, %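 (tested at 7 µM)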; 97,000 tested, 0.84% active; in the data active = inhibition above about 19%
# PLAP activator – human PLAP activation; P05187; purified PLAP enzyme, luminescent substrate read-out; active compounds read high; activation fold at 20 µM; 96,000 tested, 1.2% active; AID 696; in the data active = activation fold above about 2
# Target sequence (P05187 whole entry, looked up): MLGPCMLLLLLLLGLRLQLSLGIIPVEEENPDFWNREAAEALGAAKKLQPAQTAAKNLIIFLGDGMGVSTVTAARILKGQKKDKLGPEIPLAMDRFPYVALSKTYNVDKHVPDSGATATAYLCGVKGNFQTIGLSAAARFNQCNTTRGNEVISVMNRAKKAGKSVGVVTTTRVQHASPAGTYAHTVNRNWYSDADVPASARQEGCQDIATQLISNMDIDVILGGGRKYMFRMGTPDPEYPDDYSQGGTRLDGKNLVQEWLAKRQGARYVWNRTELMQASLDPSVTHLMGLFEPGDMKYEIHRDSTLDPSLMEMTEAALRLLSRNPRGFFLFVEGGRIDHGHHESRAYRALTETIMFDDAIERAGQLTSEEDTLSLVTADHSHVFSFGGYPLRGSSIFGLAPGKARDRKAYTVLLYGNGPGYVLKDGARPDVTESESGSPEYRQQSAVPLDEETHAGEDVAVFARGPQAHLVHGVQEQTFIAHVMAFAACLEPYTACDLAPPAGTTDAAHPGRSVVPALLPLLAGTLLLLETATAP
# PTPN22 act – activators of human LYP (PTPN22) phosphatase | Q9Y2R2 | 96,000 tested, 0.11% active | recombinant LYP, DiFMUP fluorescence; 0 = plate median, 100 = signal doubled | activation, % at 2 µM;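 active = activation at 2 µM above a set limit, the mean plus 5 SD, cut at about 37% in these data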
# MRP-1 activ – activators of MRP-1. H69AR cells + doxorubicin, viability rescue, CellTiter-Glo. AID 799. viability increase, % at 10 µM. 140,000 tested, 0.61% active;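 active = viability gain under doxorubicin at or above a set limit, the compound median plus 3 SD, cut at about 4.7% in these data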;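 also: MRP-1 overexpressing cells given doxorubicin 25 µM after compound pretreatment; 18-22 h compound pretreatment then 72 h with doxorubicin before readout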
# MRP resist rev – compounds reversing MRP-mediated drug resistance | H69AR cells + 2 uM doxorubicin, CellTiter-Glo, 72 h | differential viability (reversal), % at 10 µM | 85,000 tested, 0.04% active | AID 602;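 active = viability drop by adding the cancer drug above about 55%, with treated viability meeting a 40% cutoff, limit read from the data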;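 also: larger differential means the compound sensitizes cells more to doxorubicin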
# A number is an active result; n = inactive; x = no result shown.
SMILES,LYP inh 2,FAK blocker,PLAP activator,PTPN22 act,MRP-1 activ,MRP resist rev
COC(=O)CCc1c(C)[nH]c(C(=O)OCc2ccccc2)c1C,n,n,n,n,5.1,n
CCC1(CC)Cc2ccccc2C(Nc2c(C)n(C)n(-c3ccccc3)c2=O)=N1,n,n,2,n,n,n
O=C(Nc1cccc([N+](=O)[O-])c1)c1[nH]ncc1Cl,x,x,x,x,6.1,x
Cc1ccc(C(=O)c2cn[nH]c2-c2ccccc2O)cc1,n,n,2,n,n,n
CCCCOc1ccc(CSc2ncn[nH]2)cc1,n,n,2.3,n,9.8,n
COc1cc(CNc2ccc(O)cc2)cc(Br)c1OCc1ccccc1F,x,x,x,x,n,x
CC(C)CC(=O)NC(=S)Nc1ccc(NC(=O)c2ccco2)cc1,x,x,x,x,n,x
O=C(O)c1ccccc1CSc1ncn[nH]1,n,n,n,n,n,n
Brc1ccc(-n2cc(-c3ccccc3)c3c(NN4CCOCC4)ncnc32)cc1,x,x,x,x,n,x
Cc1nc2nc(SCC(N)=O)[nH]c2cc1Br,n,n,2.2,n,n,n
CC(C)(C)C(=O)NC(=S)N1CCCC1,x,x,x,x,n,x
Cc1cc(C)nc(NC2=NCC(=O)N2c2ccccc2Br)n1,n,n,x,n,n,n
O=C(NCCN1C(=O)S/C(=C/c2ccccc2)C1=O)C1CCCN1C(=O)c1cccs1 (stereo not given),x,x,x,x,7.5,x
CN(Cc1ccccc1)c1ncnc2c1cnn2-c1ccccc1,n,n,n,n,5.3,n
O=C(NNc1nc2ccccc2s1)c1ccccc1F,n,n,2.3,n,n,x
COc1ccc(-c2nnc3sc(C4CCCCC4)nn23)cc1OC,n,n,2.1,n,n,n
Cn1c(=O)[nH]c2ccc([N+](=O)[O-])nc21,x,x,x,x,n,x
CC(=O)N1CCN(c2ccc(NC(=O)c3ccc(C)cc3)cc2)CC1,n,n,n,n,n,n
Cn1c(Cc2ccccc2)nnc1SCC(=O)c1cccs1,n,n,n,n,n,n
CCOC(=O)c1c(NC(=O)CSc2n[nH]c(N)n2)sc(CC)c1C,x,x,2.2,x,n,n
O=C1CSC(=NC(=O)c2ccccc2)N1,n,n,n,n,6.2,n
Nc1c(C(=O)NCC2CCCO2)sc2nc3c(c(-c4ccco4)c12)CC/C3=C\c1ccco1 (stereo not given),x,x,x,x,n,x
CCn1c(C)cc(/C=C2\NC(=O)N(Cc3ccc(Cl)cc3)C2=O)c1C,n,n,n,n,9.5,x
CCCCNC(=S)NNC(=O)c1csc(C)c1CC,x,x,x,x,n,x
CCOc1ccc(NC(=O)Nc2cc(-c3ccccc3)sc2C(=O)OC)cc1,x,x,x,x,6.1,x
SMILES,LYP inh 2,FAK blocker,PLAP activator,PTPN22 act,MRP-1 activ,MRP resist rev
COc1ccc(CCNC(=O)C2CCN(Cc3nc(-c4cccc(Cl)c4)oc3C)CC2)cc1OC,x,x,2.2,x,n,n
O=C1N=C(N2CCCC2)CN1c1ccccc1,x,x,x,x,n,x
c1n[nH]c(SCCCCSc2ncn[nH]2)n1,n,n,2.6,n,n,n
O=C(c1ccc(Br)s1)N1CCN(C/C=C/c2ccccc2)CC1,n,n,2,n,n,n
O=C(CCc1ccc(S(=O)(=O)NCc2ccccc2)cc1)NCC1CCCO1 (stereo not given),x,x,x,x,n,x
CCOC(=O)c1cnc2c(-c3ccccc3)c(C)nn2c1N,n,n,n,n,n,n
O=C(Nc1ccc2c(c1)OCO2)C1CCN(S(=O)(=O)Cc2ccccc2)CC1,n,n,n,n,n,n
CCN(C(=O)CSc1nc2ccccc2n1CCc1ccccc1)C1CCS(=O)(=O)C1 (stereo not given),n,n,2.4,n,n,n
Cc1ccccc1CN(c1ccc(C(=O)Nc2ccccc2C(=O)N2CCCC2)cc1)S(C)(=O)=O,n,n,2,n,n,n
CC(C)c1ccc(CNc2cc(N3CCCC3)ccc2[N+](=O)[O-])cc1,n,n,n,n,5.4,x
COc1ccc(C(NC(C)=O)c2ccc3cccnc3c2O)c(OC)c1 (stereo not given),x,x,2.4,x,n,n
CCCCCOc1ccc(CSc2ncn[nH]2)cc1,n,n,x,n,6.3,n
CCOc1ccc(C2C(C#N)=C(N)SC(N)=C2C#N)cc1OCC,x,x,2.6,x,n,n
CCc1ccc2nc(NC(=O)c3ccc4c(=O)[nH]c(CN5CCOCC5)nc4c3)sc2c1,28.4,n,2.3,n,n,n
N#Cc1c(N)n(CCOC(=O)c2cccc(Br)c2)c2nc3ccccc3nc12,n,n,n,n,5.7,n
Nc1nc(-c2ccco2)c(-c2ccco2)s1,n,n,n,n,n,n
O=C(CCS(=O)(=O)c1ccc(Br)cc1)Nc1ccc(Br)cc1F,x,x,x,x,n,x
O=C(CSc1nc2ccc(S(=O)(=O)N3CCOCC3)cc2[nH]1)N1CCOCC1,34,n,n,n,n,n
CCOC(=O)CNC(=O)CSc1nc(N)cc(N)n1,n,n,n,n,n,n
C=CCNC(=S)NNC(=O)c1ccc(OC(C)C)cc1,n,n,2.4,n,n,n
O=C1c2ccccc2C(=O)N1Cc1ccco1,n,n,n,n,n,n
COc1ccc(CNc2nc(NCc3ccc(OC)cc3)n(S(C)(=O)=O)n2)cc1,n,n,n,n,5.1,n
CCc1nc(SCC(=O)c2cc(C)ccc2C)n[nH]1,n,n,2.3,n,n,n
O=C(CC(c1ccccc1)c1ccccc1)Nc1ncn[nH]1,n,n,2.9,n,n,n
O=C(c1ccc(Br)o1)N1CCN(C/C=C/c2ccccc2)CC1,n,n,n,n,n,n
SMILES,LYP inh 2,FAK blocker,PLAP activator,PTPN22 act,MRP-1 activ,MRP resist rev
C/C(=N\NC(=O)CCc1c[nH]c2ccccc12)c1cccc([N+](=O)[O-])c1,x,x,x,x,7.9,x
O=C(NNc1nc2ccccc2s1)C1CC1,n,n,2.2,n,n,x
Cc1cc(C)c(C)c(S(=O)(=O)N2CCN(CC(=O)Nc3sccc3C#N)CC2)c1C,x,x,x,x,n,x
CNC(=O)/C(C#N)=C/c1c(N(Cc2ccccc2)Cc2ccccc2)nc2ccccn2c1=O,x,x,x,x,n,x
COc1ccc(-c2nn3c(C4CCCCC4)nnc3s2)cc1OC,n,n,n,n,n,n
Cc1ccc(-n2cnc3cc(NCc4cccs4)ccc32)cc1,n,n,n,n,n,n
Cc1ccc(/C=C2/SC(=S)N(CC(=O)Nc3ncc(Cc4ccc(C)cc4)s3)C2=O)cc1,n,n,n,n,n,n
COc1ccc(S(=O)(=O)NCc2ccccn2)c(Cl)c1Cl,n,n,2.1,n,n,n
CCOc1ccc(N2C(=O)CC(N3CCC(O)(c4ccc(Br)cc4)CC3)C2=O)cc1 (stereo not given),n,n,n,n,n,n
CCCn1c(C)cc(/C=C(\C#N)C(=O)OCC(=O)Nc2ccc(OC)c(Cl)c2)c1C,x,x,x,x,9.4,x
